From PubChem BioAssay AID1159580 (chemical genetic matrix, 2015)
Out of some 5,500 compounds screened, about 2,000 (36%) were called active. Roughly 18% stayed inconclusive and do not appear here. No stated cut-off is given here; in the data, active means normalized growth mostly below about 0.91 (no sharp cut-off); inconclusive means no clear call, values can overlap the other calls; inactive means mostly above about 0.92. Some of the results follow.

Experiment: chemical genetic growth profiling, strain panel (AID 1159580);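 further: tested at 20 µM; growth read once vehicle control cultures reached saturation at 30 °C; 1 = growth at the plate median or of vehicle wells; lower values mean less growth of the strain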
Conditions: S. cerevisiae deletion strains, growth OD

Measured: normalized growth

CC(C)(C)C(=O)/C(C#N)=C/c1c(Cl)cccc1Cl
active: locus YAR019C, strain CDC15, hits give low values 0.366 | locus YBL105C, strain PKC1, hits give low values 0.373 | locus YBR135W, strain CKS1, hits give low values 0.894 | locus YBR136W, strain MEC1, hits give low values 0.722 | locus YDL017W, strain CDC7, hits give low values 0.695 | locus YDL214C, strain PRR2, hits give low values 0.124 | locus YDR054C, strain cdc34, hits give low values 0.291 | locus YDR477W, strain SNF1, hits give low values 0.11 | locus YER123W, strain YCK3, hits give low values 0.105 | locus YER133W, strain GLC7, hits give low values 0.108 | locus YFL029C, strain CAK1, hits give low values 0.315 | locus YFR019W, strain FAB1, hits give low values 0.108 | locus YFR028C, strain CDC14, hits give low values 0.575 | locus YGR040W, strain KSS1, hits give low values 0.112 | locus YGR052W, strain FMP48, hits give low values 0.136 | locus YGR092W, strain DBF2, hits give low values 0.11 | locus YHR030C, strain SLT2, hits give low values 0.111 | locus YHR079C, strain IRE1, hits give low values 0.112 | locus YHR082C, strain KSP1, hits give low values 0.137 | locus YHR205W, strain SCH9, hits give low values 0.000694 | locus YIL147C, strain SLN1, hits give low values 0.691 | locus YJL095W, strain BCK1, hits give low values 0.104 | locus YJL157C, strain FAR1, hits give low values 0.105 | locus YJR016C, strain ILV3, hits give low values 0.64 | locus YJR066W, strain TOR1 (second series), hits give low values 0.124 | locus YJR066W, strain TOR1, hits give low values 0.131 | locus YKL048C, strain ELM1, hits give low values 0.151 | locus YKL067W, strain YNK1, hits give low values 0.129 | locus YKL101W, strain HSL1, hits give low values 0.131 | locus YKL193C, strain SDS22, hits give low values 0.506 | locus YKL203C, strain TOR2, hits give low values 0.115 | locus YLR113W, strain HOG1, hits give low values 0.165 | locus YLR133W, strain CKI1, hits give low values 0.125 | locus YLR403W, strain SFP1, hits give low values 0.0102 | locus YML070W, strain DAK1, hits give low values 0.122 | locus YMR001C, strain CDC5, hits give low values 0.401 | locus YMR205C, strain PFK2 (second series), hits give low values 0.142 | locus YMR277W, strain FCP1, hits give low values 0.397 | locus YNL006W, strain LST8, hits give low values 0.341 | locus YNL020C, strain ARK1, hits give low values 0.118 | locus YNL161W, strain CBK1, hits give low values 0.402 | locus YNL183C, strain NPR1, hits give low values 0.132 | locus YNL207W, strain RIO2, hits give low values 0.359 | locus YNL222W, strain SSU72, hits give low values 0.619 | locus YNL307C, strain MCK1 (second series), hits give low values 0.105 | locus YOL078W, strain AVO1, hits give low values 0.492 | locus YOL136C, strain PFK27, hits give low values 0.116 | locus YOR061W, strain CKA2, hits give low values 0.157 | locus YOR119C, strain RIO1, hits give low values 0.115 | locus YOR231W, strain MKK1, hits give low values 0.131 | locus YOR329C, strain SCD5, hits give low values 0.513 | locus YPL031C, strain PHO85, hits give low values 0.102 | locus YPL153C, strain RAD53, hits give low values 0.115 | locus YPL204W, strain HRR25, hits give low values 0.11 | locus YPL209C, strain IPL1, hits give low values 0.495 | locus YPL256C, strain CLN2, hits give low values 0.152 | locus YPR025C, strain CCL1, hits give low values 0.652 | strain NNK1, hits give low values 0.265 | strain TSCII, hits give low values 0.322
inactive: locus YDL028C, strain MPS1, hits give low values 0.919 | locus YDL108W, strain KIN28, hits give low values 0.957 | locus YDR052C, strain DBF4, hits give low values 0.915 | locus YDR226W, strain ADK1, hits give low values 0.913 | locus YPR111W, strain DBF20, hits give low values 0.949
